From PubChem BioAssay
Where “and” joins values, the source holds several entries; their conditions need not be identical. Identical values can stand only once. Results filed as inconclusive are left out. Calls of active or inactive are those of the source.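 How the source made its calls, unless noted: active means normalized viability below 100% at a tested concentration; inactive means the rest.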

What was measured:
[1] = viability loss in pontine glioma line – cell-based, SU-DIPG-XVII, MIPE5.0, CellTiter-Glo, qHTS, dose response (AID 1347060; cut-off not given, nearly all actives have AC50 up to about 26 µM;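 further: cells exposed to compound for 48 hours before viability readout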); settings: CellTiter-Glo ATP luminescence
[2] = viability loss in pontine glioma line – cell-based, JHH-DIPG-1, MIPE4.0, CellTiter-Glo, qHTS, dose response (AID 1347062; cut-off not given, nearly all actives have AC50 up to about 27 µM;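 further: cells exposed to compound for two days before readout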); settings: JHH-DIPG-1 viability, CellTiter-Glo ATP luminescence
[3] = viability loss in pontine glioma line – cell-based, SU-DIPG-IV, MIPE4.0, CellTiter-Glo, qHTS, dose response (AID 1347063; cut-off not given, nearly all actives have AC50 up to about 30 µM;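 further: compound exposure lasted 48 hours before the viability readout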); settings: CellTiter-Glo ATP luminescence
[4] = viability loss in pontine glioma line – cell-based, SU-DIPG-XIII, MIPE5.0, CellTiter-Glo, qHTS, dose response (AID 1347064; cut-off not given, nearly all actives have AC50 up to about 23 µM;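 further: cells exposed to compound for 48 hours before the viability read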); settings: CellTiter-Glo ATP luminescence
[5] = viability loss in pontine glioma line – cell-based, SU-DIPG-XXV, MIPE5.0, CellTiter-Glo, qHTS, dose response (AID 1347065; cut-off not given, nearly all actives have AC50 up to about 26 µM;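 further: cells exposed to compound for 48 hours before ATP readout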); settings: CellTiter-Glo ATP luminescence
[6] = JHH-DIPG-1 glioma cell viability, MIPE5.0 library, CellTiter-Glo luminescence, qHTS (AID 1347067; cut-off not given, nearly all actives have AC50 up to about 26 µM;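 further: cells exposed to compound for 48 hours before readout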); settings: JHH-DIPG-1 glioma viability, CellTiter-Glo ATP luminescence
[7] = growth inhibition of DIPG cells – cell-based, MIPE5.0 library, qHTS (AID 1347068; cut-off not given, nearly all actives have IC50 up to about 30 µM;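 further: cells exposed to compound for 48 hours before viability readout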); settings: SU-DIPG-XXV viability
[8] = viability loss with induced miR-34 in A549 – imaging, A549 dox-inducible miR-34, nuclei and caspase counts, primary screen (AID 1347080;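 active means compounds whose cell count with miR-34 switched on is under 0.7 times the count with it off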); settings: A549 miR-34 inducible, Hoechst nuclei count, 48 h
[9] = compounds altering HSF1 focus formation in cells – imaging, Selleck Cancer Library (AID 1347162; in the data active means plate-normalised HSF1 focus index below about 0.46); settings: human cells, HSF1 nuclear foci imaging, at 10 µM; SSMD: measured here: HSF1 foci SSMD mean; cell count: measured here: cell number; plate-normalised HSF1 focus index: stronger effect = lower value
[10] = MELAS cybrid and Rieske KO viability enhancers – cell-based, MELAS cybrids, Rieske KO mouse fibroblasts, CellTiter-Glo, primary screen (AID 1508586;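 active means mean z-score across replicates of 1.96 or higher in either the MELAS or the Rieske mutant cell line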;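 further: z relative to plate mean and SD of compound and empty wells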); settings: low glucose
[11] = drug combination growth inhibition, ovarian cancer – cell-based, oncology-focused library, rucaparib conditional, profiling panel (AID 1508598); settings: patient-derived ovarian cancer cells, CellTiter-Glo viability, 144 h, stronger effect = lower value
[12] = growth inhibition of DIPG cells – cell-based, MIPE4.0 library, CellTiter-Glo luminescence, qHTS (AID 1347066; cut-off not given, nearly all actives have AC50 up to about 30 µM;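 further: cells exposed to compound for 48 hours before readout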); settings: SU-DIPG-VI viability, CellTiter-Glo ATP luminescence
[13] = stronger effect = lower value, cell number ratio, induced over uninduced
[14] = measured here: relative caspase fold change +Dox/-Dox
[15] = measured here: total cells with miR-34 induction, stronger effect = lower value
[16] = measured here: total cells without miR-34 induction
[17] = MELAS cybrid survival, CellTiter-Glo 48 h, stronger effect = higher value
[18] = Rieske KO mouse fibroblast survival, CellTiter-Glo 72 h
[19] = at 0.000305 µM, OCI-C5x cells, with rucaparib 10 µM, 100% = cells with rucaparib alone
[20] = at 0.000305 µM, OCI-C5x cells, without rucaparib
[21] = at 0.000305 µM, OCI-P5x cells, with rucaparib 20 µM, 100% = cells with rucaparib alone
[22] = at 0.000305 µM, OCI-P5x cells, without rucaparib
[23] = at 0.00122 µM, OCI-C5x cells, with rucaparib 10 µM, 100% = cells with rucaparib alone
[24] = at 0.00122 µM, OCI-C5x cells, without rucaparib
[25] = at 0.00122 µM, OCI-P5x cells, with rucaparib 20 µM, 100% = cells with rucaparib alone
[26] = at 0.00122 µM, OCI-P5x cells, without rucaparib
[27] = at 0.00488 µM, OCI-C5x cells, with rucaparib 10 µM, 100% = cells with rucaparib alone
[28] = at 0.00488 µM, OCI-C5x cells, without rucaparib
[29] = at 0.00488 µM, OCI-P5x cells, with rucaparib 20 µM, 100% = cells with rucaparib alone
[30] = at 0.00488 µM, OCI-P5x cells, without rucaparib
[31] = at 0.0195 µM, OCI-C5x cells, with rucaparib 10 µM, 100% = cells with rucaparib alone
[32] = at 0.0195 µM, OCI-C5x cells, without rucaparib
[33] = at 0.0195 µM, OCI-P5x cells, with rucaparib 20 µM, 100% = cells with rucaparib alone
[34] = at 0.0195 µM, OCI-P5x cells, without rucaparib
[35] = at 0.0781 µM, OCI-C5x cells, with rucaparib 10 µM, 100% = cells with rucaparib alone
[36] = at 0.0781 µM, OCI-C5x cells, without rucaparib
[37] = at 0.0781 µM, OCI-P5x cells, with rucaparib 20 µM, 100% = cells with rucaparib alone
[38] = at 0.0781 µM, OCI-P5x cells, without rucaparib
[39] = at 0.313 µM, OCI-C5x cells, with rucaparib 10 µM, 100% = cells with rucaparib alone
[40] = at 0.313 µM, OCI-C5x cells, without rucaparib
[41] = at 0.313 µM, OCI-P5x cells, with rucaparib 20 µM, 100% = cells with rucaparib alone
[42] = at 0.313 µM, OCI-P5x cells, without rucaparib
[43] = at 1.25 µM, OCI-C5x cells, with rucaparib 10 µM, 100% = cells with rucaparib alone
[44] = at 1.25 µM, OCI-C5x cells, without rucaparib
[45] = at 1.25 µM, OCI-P5x cells, with rucaparib 20 µM, 100% = cells with rucaparib alone
[46] = at 1.25 µM, OCI-P5x cells, without rucaparib
[47] = at 5 µM, OCI-C5x cells, with rucaparib 10 µM, 100% = cells with rucaparib alone
[48] = at 5 µM, OCI-C5x cells, without rucaparib
[49] = at 5 µM, OCI-P5x cells, with rucaparib 20 µM, 100% = cells with rucaparib alone
[50] = at 5 µM, OCI-P5x cells, without rucaparib

COc1cc2c(Nc3ccc(Cl)c(Cl)c3F)ncnc2cc1OCC1C[C@@H]2CN(C)C[C@@H]2C1 (stereo partly drawn)
active: AC50 [1] 5250 nM | AC50 [2] 18.7 µM | AC50 [3] 6.62 µM | AC50 [4] 8.33 µM | AC50 [5] 7.42 µM and 8.33 µM | AC50 [6] 4.68 µM and 2.35 µM | IC50 [7] 18.6 µM and 16.6 µM

CN1CC[C@@H](c2c(O)cc(O)c3c(=O)cc(-c4ccccc4Cl)oc23)[C@@H](O)C1
active: AC50 [1] 468 nM | AC50 [2] 0.105 µM | AC50 [3] 0.0743 µM | AC50 [4] 0.332 µM | AC50 [5] 468 nM | AC50 [6] 0.59 µM

CCN(CC)CCCCNc1ncc2cc(-c3cc(OC)cc(OC)c3)c(NC(=O)NC(C)(C)C)nc2n1
4880 and 4370: cell count [8, 15]
inactive: fold change [8, 13] 0.886 and 0.737 | plate-normalised HSF1 focus index [9] 0.703 | z-score [10, 17] -0.712 | viability [11, 19] 117% | viability [11, 20] 103% | viability [11, 23] 105% | viability [11, 24] 104% | viability [11, 25] 105% | viability [11, 27] 118% | viability [11, 28] 110% | viability [11, 29] 104% | viability [11, 30] 101% | viability [11, 31] 118% | viability [11, 32] 108% | viability [11, 33] 109% | viability [11, 34] 108% | viability [11, 35] 120% | viability [11, 36] 113% | viability [11, 37] 113% | viability [11, 38] 104% | viability [11, 39] 120% | viability [11, 40] 115% | viability [11, 41] 105% | viability [11, 42] 101% | viability [11, 43] 140% | viability [11, 44] 126% | viability [11, 45] 100% | viability [11, 46] 105% | viability [11, 47] 140%
1.64 and 1.42: fold change [8, 14]
5500 and 5930: cell count [8, 16]
0.5: z-score [10, 18]
7260: cell count [9]
-4.74: SSMD [9]
active: AC50 [1] 468 nM | AC50 [2] 26.4 µM | AC50 [3] 16.6 µM | AC50 [4] 0.372 µM | AC50 [5] 372 nM | AC50 [6] 16.6 µM | IC50 [7] 3.32 µM | viability [11, 21] 96.8% | viability [11, 22] 89.9% | viability [11, 26] 98.6% | viability [11, 48] 85.3% | viability [11, 49] 74.6% | viability [11, 50] 68.4%

CC[C@@H]1C(=O)N(C)c2cnc(Nc3ccc(C(=O)NC4CCC(N5CCN(CC6CC6)CC5)CC4)cc3OC)nc2N1C(C)C (stereo partly drawn)
4.31: SSMD [9]
7310: cell count [9]
active: AC50 [1] 74.2 nM | AC50 [2] 6.62 µM | AC50 [3] 2.35 µM | AC50 [4] 5.9 µM | AC50 [5] 52.5 nM | AC50 [12] 20.9 µM | AC50 [6] 4.17 µM | IC50 [7] 6.61 µM | viability [11, 21] 97.4% | viability [11, 26] 95.9% | viability [11, 27] 89.2% | viability [11, 28] 87.7% | viability [11, 29] 84.5% | viability [11, 30] 26.8% | viability [11, 31] 51.8% | viability [11, 32] 43.7% | viability [11, 33] 64.2% | viability [11, 34] 18.3% | viability [11, 35] 49.3% | viability [11, 36] 32.9% | viability [11, 37] 67.2% | viability [11, 38] 20.5% | viability [11, 39] 41.4% | viability [11, 40] 36.3% | viability [11, 41] 70.1% | viability [11, 42] 17.3% | viability [11, 43] 26.6% | viability [11, 44] 25.2% | viability [11, 45] 9.33% | viability [11, 46] 13.8% | viability [11, 47] 4.03% | viability [11, 48] 21.5% | viability [11, 49] 1.64% | viability [11, 50] 12.5%
inactive: plate-normalised HSF1 focus index [9] 1.16 | viability [11, 19] 101% | viability [11, 20] 104% | viability [11, 22] 102% | viability [11, 23] 107% | viability [11, 24] 102% | viability [11, 25] 100%

Oc1ccc(-c2ccc(-c3cc(Nc4cccc(CNC5CC5)c4)n[nH]3)cc2)c(O)c1
active: AC50 [1] 6610 nM | AC50 [2] 1.66 µM | AC50 [3] 4.69 µM | AC50 [4] 13.2 µM | AC50 [5] 7420 nM | AC50 [12] 16.6 µM | IC50 [7] 26.3 µM

CNC(=O)c1nn(C)c2c1C(C)(C)Cc1cnc(Nc3ccc(N4CCN(C)CC4)cc3)nc1-2
inactive: fold change [8, 13] 1.12
1090: cell count [8, 16]
-3.65: z-score [10, 18]
1220: cell count [8, 15]
active: AC50 [1] 5900 nM | AC50 [2] 2.35 µM | AC50 [3] 14.8 µM | AC50 [4] 6.61 µM | AC50 [5] 2350 nM | AC50 [6] 8.33 µM | IC50 [7] 9.34 µM | z-score [10, 17] 4.48
0.794: fold change [8, 14]

COc1cc(OC)c(/C=C/S(=O)(=O)Cc2ccc(OC)c(NCC(=O)O)c2)c(OC)c1
inactive: viability [11, 19] 110% | viability [11, 20] 120% | viability [11, 21] 106% | viability [11, 23] 114% | viability [11, 24] 111% | viability [11, 25] 102% | viability [11, 26] 104% | viability [11, 27] 107% | viability [11, 28] 115% | viability [11, 29] 103% | viability [11, 30] 101%
active: AC50 [1] 93.4 nM | AC50 [2] 0.935 µM | AC50 [3] 0.0264 µM | AC50 [4] 0.295 µM | AC50 [5] 118 nM | AC50 [6] 0.118 µM | IC50 [7] 0.0661 µM | viability [11, 22] 75.1% | viability [11, 31] 91.1% | viability [11, 32] 88% | viability [11, 33] 94.8% | viability [11, 34] 61.6% | viability [11, 35] 53.4% | viability [11, 36] 45% | viability [11, 37] 73.5% | viability [11, 38] 23.1% | viability [11, 39] 50.7% | viability [11, 40] 35.9% | viability [11, 41] 56.6% | viability [11, 42] 20.6% | viability [11, 43] 37.8% | viability [11, 44] 32.9% | viability [11, 45] 54.9% | viability [11, 46] 14.5% | viability [11, 47] 36.1% | viability [11, 48] 29% | viability [11, 49] 52% | viability [11, 50] 12.1%
